USP1-UAF1 inh = blocks the human USP1/UAF1 deubiquitinase complex. O94782. recombinant USP1/UAF1, Ub-Rhodamine cleavage fluorescence. Potency, µM (top dose mostly 57.1 µM), inactives show top-dose activity change, negative = inhibition, most hits filed as inhibitors. actives 0.23% (n = 390,000). AID 743255; further: potency means the concentration at half of the fitted maximal effect; nearly all actives have a fitted effect of over 60% in size
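In this screen, compounds sit with the deubiquitinase complex (1nM) for 15 min at room temperature before Ub-Rho is added at 150nM final. Fluorescence rise is then followed for 6 reads every 60 seconds.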
PLK1 PBD inh = inhibitors of human PLK1 polo-box domain binding; Plk1 PBD binding of FITC phosphopeptide, fluorescence polarization; AID 720504; actives 2.8% (n = 360,000); P53350; Potency, µM, for inactives: max response, negative = inhibition, most hits filed as inhibitors; further: potency means the concentration at half of the fitted maximal effect; series mostly up to about 57 µM; nearly all actives have a fitted effect of over 65% in size
USP2a inh = USP2a (human) protease inhibition. Potency, µM (doses to about 38.3 µM), for inactives: at the top dose activity change, negative = inhibition, usual class: inhibitors. O75604. USP2 core, Ub-CHOP2 coupled fluorogenic reporter, 485/531. actives 0.01% (n = 330,000). AID 463254;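 further: potency means the concentration at half of the fitted maximal effect; plate controls were DMSO wells for no effect and full inhibition by NEM control for full effect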
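USP2 core (10nM final) preincubated 30min RT with compound in 20mM Tris-HCl pH 8.0, 2mM CaCl2, 2mM beta-mercaptoethanol, 0.05% CHAPS; 25nM Ub-CHOP2 plus 25nM reporter substrate added, fluorescence (Ex485/Em531) read after 60min.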
VDR inh = inhibitors of human vitamin D receptor. P11473. VDR-SRC2-3 peptide fluorescence polarization, 2 h. Potency, µM, for the others: max response, negative = inhibition, hits mostly inhibitors. actives 0.93% (n = 400,000). AID 504847; further: potency means the concentration at half of the fitted maximal effect
Target sequence (P11473 whole entry, looked up): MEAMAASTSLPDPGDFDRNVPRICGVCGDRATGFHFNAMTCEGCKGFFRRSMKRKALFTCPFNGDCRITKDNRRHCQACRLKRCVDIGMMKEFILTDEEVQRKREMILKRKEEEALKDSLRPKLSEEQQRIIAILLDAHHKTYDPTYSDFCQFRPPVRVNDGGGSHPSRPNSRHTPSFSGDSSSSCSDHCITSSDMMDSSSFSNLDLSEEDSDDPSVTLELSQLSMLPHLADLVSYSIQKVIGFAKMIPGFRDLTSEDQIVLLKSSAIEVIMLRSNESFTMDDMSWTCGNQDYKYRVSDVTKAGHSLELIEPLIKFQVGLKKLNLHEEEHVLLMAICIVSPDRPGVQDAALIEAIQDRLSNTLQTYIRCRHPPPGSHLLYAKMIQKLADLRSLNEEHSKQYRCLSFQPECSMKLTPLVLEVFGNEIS
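Reagent solutions, kept cold and dark, are dispensed first; compounds are then pinned in at 23 nl, plates briefly spun, and incubated 2 h at ambient temperature. Inhibition of VDR–SRC2-3 peptide binding is read by fluorescence polarization.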
Coupling enz = inhibits coupling enzyme system, counter-screen for aldolase hits; coupling enzyme system counterscreen, AmpLite Red fluorescence; activity change, negative = inhibition, % at 58.2 µM, hits read low; actives 0.67% (n = 290,000); AID 2472; in the data active means activity change below about -30%
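First, compound is pin-transferred into glyceraldehyde-3-phosphate coupling-enzyme reagent at 57.5 uM final and held 10 min at RT. Next, substrate, coupling system and AmpLite Red are added. After 20 min RT, fluorescence (525/598 nm) is read.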
GALK inh = galactokinase (human) inhibition; Potency, µM (titrated, usually from 57.5 µM), for inactives: at the highest dose activity change, negative = inhibition, hits mostly inhibitors; actives 0.007% (n = 270,000); Purified GALK, Kinase-Glo residual ATP luminescence; AID 1868; further: potency means the concentration at half of the fitted maximal effect
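GALK at 5 nM final was combined with compound, 35 uM ATP and 100 uM galactose in HEPES pH8.0 with MgCl2 and DTT. The reaction ran one hour at room temperature before luminescent ATP detection.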
* hit, by the source's call; ? = inconclusive; . = no result shown; ! = not confirmed by another sample. Rows were chosen to be rich in hits. Some 3.2% of all compounds tested hit in one or more screens of this group. Unless noted, the call rests on the fitted dose curve; in most records, active means well fitted curve in the direction sought with a large enough effect; inconclusive means small, poorly fitted or top-dose-only effect, or another doubt; inactive means no such curve, though single readings can be large; an effect the other way counts as inactive or inconclusive. Unless noted, on the % scale 0 is the no-effect control and ±100 the full control effect.

SMILES	USP1-UAF1 inh	PLK1 PBD inh	USP2a inh	VDR inh	Coupling enz	GALK inh
CCc1ccc(/C=C(/C#N)C(N)=S)cc1	-20%	7.5µM*	2%	?	-3	1%
COc1ccc(OC)c(N=Cc2c(O)n(Cc3ccccc3)c(=S)[nH]c2=O)c1	28µM*	-14%	1%	-12%	-20	2%
CCN1C(=O)NC(=O)/C(=C\c2cn(CC(=O)O)c3ccccc23)C1=O	.	.	2%	.	-1	3%
C#CC[N+]1(C)[C@@H]2CC(OC(=O)C(CO)c3ccccc3)C[C@H]1C(O)C2 (some centres undefined)	8%	-18%	1%	-12%	2	4%
O=C(O)c1nn(Cc2ccc(Cl)cc2Cl)c2ccccc12	16%	-17%	4%	?	4	-2%
O=C(O)c1c(C(=O)O)c(-c2ccc(Br)cc2)n2c1CSC2	-18%	-14%	5%	?	14	-3%
O=C1NC(=S)N(c2ccccc2F)C(=O)/C1=C\c1cccs1	-19%	7.5µM*	1%	?	0	0%
CCC(C)NC(=O)c1c(N)n(CCCOC)c2nc3ccccc3nc12 (centres undefined)	32µM*	-9%	-1%	-25%	-34*	-23%
CC1(C)OC1COc1c2occc2cc2ccc(=O)oc12 (centres undefined)	-14%	2%	0%	-2%	-17	.
CC[C@H](OC(C)=O)C(C[C@H](C)N(C)C)(c1ccccc1)c1ccccc1	-18%	-9%	-1%	-10%	.	.
COC(=O)C1(C)C=C2C(=C(C)C(=O)C2C)CN1 (centres undefined)	.	.	.	.	-6	.
CCOP(=O)(Nc1ccc2c(c1)C(=NNC(N)=S)c1ccccc1-2)OCC	-16%	27µM*	.	?	.	.
Cn1cc(C=C2C(=O)NC(=O)NC2=O)c2ccccc21	28µM*	24µM*	3%	-7%	-1	.
O=CN1CC2CC(C1)c1cccc(=O)n1C2 (centres undefined)	.	.	.	.	1	.
NC(=O)c1ccc(N)nc1	-7%	-11%	.	-6%	3	.
O=C1NC(=S)NC(=O)C1=Cc1c(Cl)cccc1Cl	-7%	4.7µM*	.	16µM*	.	.
O=C1NC(=O)C(=Cc2coc3ccccc3c2=O)C(=O)N1	?	11µM*	1%	?	5	-2%
O=C(c1cn(Cc2ccccc2)c2ccccc12)C1CC1	-14%	27µM*	-10%	?	0	0%
CN(C)C(=S)SSC(=S)N(C)C	?	0.34µM*	2%	2.5µM*!	-45*!	1%
Cc1ccc2nc3sc(=O)sc3nc2c1	.	.	.	8.9µM*	2	.
O=C(N/N=C/C1C(=O)NC(=S)N(c2ccccc2)C1=O)c1cc(Br)c(O)c(Br)c1 (centres undefined)	-16%	3.4µM*	1%	40µM*	2	6%
CCCCC/C=C\C/C=C\C/C=C\C/C=C\CCCC(=O)OC(CO)CO	.	.	.	35µM*!	-2	.
Cn1cccc1C1CCCN1CC(=O)Nc1ccc(C#N)c(Cl)c1 (centres undefined)	-6%	-8%	0%	1%	.	.
CCn1c(N)c(C(=O)NC)sc1=S	-20%	2.7µM*	-1%	25µM*	-2	0%
CCCN1CCc2cccc3c2C1Cc1ccc(O)c(O)c1-3 (centres undefined)	.	.	.	-1%	.	.
COc1ccc(C(C)=O)cc1Cc1c(O)[nH]c(=S)[nH]c1=O	-12%	?	-1%	?	2	-1%
O=C(/C=C/c1ccccc1)NC(=S)N1C[C@H]2C[C@H](C1)c1cccc(=O)n1C2	?	?	1%	-11%	2	.

High-throughput results deposited in PubChem by National Center for Advancing Translational Sciences (NCATS).
